The record followed here is PubChem BioAssay.

Calls of active or inactive are those of the source. Unless noted, the rule behind the calls is not given here.

A short description of experiment [1]: compounds binding Alexa647 anti-His antibody – biochemical, small-molecule microarray, 635 nm fluorescence, artefact control for SMM control protein annotation, primary screen (AID 1128).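 Note: score merges feature fluorescence with signal-to-noise for each printed compound spot.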 The settings on record: higher = more signal.
In experiment [2] the test system is Human papillomavirus type 1a E7 protein (residues 1-88). Kind of experiment: HPV1a E7 small-molecule binders, primary screen, biochemical, small-molecule microarray, residues 1-88, 635 nm (AID 1129). Particulars: small-molecule microarray binding, fluorescence 635 nm; higher = more signal.
The target of experiment [3] is Focal adhesion kinase 1 (Homo sapiens) (UniProt Q05397). Kind of experiment: PTK2 protein binding on printed compound slides – biochemical, small-molecule microarray, 635/667 nm fluorescence, BSA, DTT, primary screen (AID 1130).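 Note: composite of spot emission at 667 nm and signal to noise over triplicate slides.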 The settings on record: 635 nm fluorescence, higher = more signal.
Chain of Focal adhesion kinase 1 (Homo sapiens) (Q05397 whole entry, looked up): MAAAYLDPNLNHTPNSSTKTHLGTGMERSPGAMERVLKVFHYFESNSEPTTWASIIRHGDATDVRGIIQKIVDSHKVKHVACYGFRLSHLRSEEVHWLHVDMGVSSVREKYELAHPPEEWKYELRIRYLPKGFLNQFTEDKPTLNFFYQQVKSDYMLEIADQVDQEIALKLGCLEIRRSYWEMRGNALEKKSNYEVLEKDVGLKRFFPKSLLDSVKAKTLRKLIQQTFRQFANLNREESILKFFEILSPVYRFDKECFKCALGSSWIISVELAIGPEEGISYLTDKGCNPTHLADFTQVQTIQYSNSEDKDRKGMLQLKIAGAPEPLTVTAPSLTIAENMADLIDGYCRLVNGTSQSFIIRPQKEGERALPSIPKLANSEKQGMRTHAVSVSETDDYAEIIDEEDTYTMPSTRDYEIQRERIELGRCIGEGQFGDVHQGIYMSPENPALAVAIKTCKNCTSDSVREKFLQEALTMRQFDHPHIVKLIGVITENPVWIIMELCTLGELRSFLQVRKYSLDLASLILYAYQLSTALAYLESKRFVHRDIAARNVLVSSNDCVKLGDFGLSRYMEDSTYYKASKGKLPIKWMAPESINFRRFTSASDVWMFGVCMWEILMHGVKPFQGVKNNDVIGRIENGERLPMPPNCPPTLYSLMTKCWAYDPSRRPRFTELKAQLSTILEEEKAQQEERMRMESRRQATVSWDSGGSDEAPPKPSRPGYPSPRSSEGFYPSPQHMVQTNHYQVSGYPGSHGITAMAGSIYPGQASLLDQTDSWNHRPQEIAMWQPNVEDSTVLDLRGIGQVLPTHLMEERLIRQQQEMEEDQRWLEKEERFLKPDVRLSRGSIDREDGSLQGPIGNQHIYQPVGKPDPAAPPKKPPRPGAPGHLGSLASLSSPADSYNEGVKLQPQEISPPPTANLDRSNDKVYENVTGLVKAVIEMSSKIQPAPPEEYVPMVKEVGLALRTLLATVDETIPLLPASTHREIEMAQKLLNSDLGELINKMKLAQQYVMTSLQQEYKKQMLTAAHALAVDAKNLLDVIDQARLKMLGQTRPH
For experiment [4], the system named is Fibrinogen (Alexa647-labelled). Kind of experiment: Alexa647-fibrinogen binding to printed small molecules – biochemical, small-molecule microarray, 635/667 nm fluorescence, artefact control for SMM control-protein annotation, profiling panel (AID 1131).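 Note: z-score merges 667 nm fluorescence with per-spot signal-to-noise over triplicate slides.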 Particulars: fibrinogen-A647 binding fluorescence, higher = more signal.
The target of experiment [5] is Follistatin (Homo sapiens) (UniProt P19883). Kind of experiment: FST protein binding to printed compounds – biochemical, small-molecule microarray, 635/667 nm fluorescence, primary screen (AID 1132). Particulars: 635 nm fluorescence, higher = more signal.
Chain of Follistatin (Homo sapiens) (P19883 whole entry, looked up): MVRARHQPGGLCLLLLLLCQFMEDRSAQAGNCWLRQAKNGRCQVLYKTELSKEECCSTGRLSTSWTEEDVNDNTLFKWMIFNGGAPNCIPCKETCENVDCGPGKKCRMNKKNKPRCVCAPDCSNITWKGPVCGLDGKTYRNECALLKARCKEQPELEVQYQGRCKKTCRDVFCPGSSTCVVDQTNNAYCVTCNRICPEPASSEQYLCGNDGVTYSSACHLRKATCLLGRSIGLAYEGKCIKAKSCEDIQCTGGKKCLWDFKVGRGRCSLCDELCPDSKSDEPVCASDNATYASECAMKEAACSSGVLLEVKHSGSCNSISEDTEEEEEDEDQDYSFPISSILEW
The target in experiment [6] is Fibroblast growth factor 2 (Homo sapiens) (UniProt P09038). Kind of experiment: basic fibroblast growth factor binding to printed compounds – biochemical, small-molecule microarray, 635/667 nm fluorescence, primary screen (AID 1133). Particulars: FGF2, fluorescence 635/667, higher = more signal.
Chain of Fibroblast growth factor 2 (Homo sapiens) (P09038 whole entry, looked up): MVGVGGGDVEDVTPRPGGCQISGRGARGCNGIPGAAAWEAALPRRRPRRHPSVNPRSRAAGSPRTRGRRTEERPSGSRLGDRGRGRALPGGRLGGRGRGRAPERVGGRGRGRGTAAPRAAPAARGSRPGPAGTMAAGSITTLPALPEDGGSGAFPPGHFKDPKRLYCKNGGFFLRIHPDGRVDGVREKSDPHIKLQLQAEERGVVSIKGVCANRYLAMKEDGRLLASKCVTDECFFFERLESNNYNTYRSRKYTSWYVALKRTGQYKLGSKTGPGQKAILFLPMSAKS
Experiment [7] in a line: JC-1 mitochondrial potential readout, lung cancer cells – cell-based, A549, JC-1 fluorescence, basal, 24 h, 100 nL, profiling panel (AID 1138).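 Note: A549 lung adenocarcinoma cells under basal conditions with no added stimulus; test concentration not given here.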 Particulars: higher = more signal.
For experiment [8], the system named is Lefty1. Kind of experiment: Lefty1 protein binding to printed compounds – biochemical, small-molecule microarray, 635/667 nm fluorescence, primary screen (AID 1139). The settings on record: fluorescence 635/667, higher = more signal.
Experiment [9] relates to wheat germ agglutinin (Triticum aestivum), Alexa647-labelled. Kind of experiment: Alexa647-WGA lectin binding to printed small molecules – biochemical, small-molecule microarray, 635/667 nm fluorescence, artefact control for SMM control-protein annotation, profiling panel (AID 1140).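 Note: score merges 667 nm feature emission with signal to noise over triplicate slides.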 The settings on record: WGA-A647 binding, 635 nm fluorescence, higher = more signal.
The target of experiment [10] is Luciferin 4-monooxygenase (Photinus pyralis) (UniProt P08659). Kind of experiment: inhibition of purified Photinus pyralis luciferase – biochemical, luminescence, purified enzyme, 2006 set, primary screen (AID 1141).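 Note: cell-free assay with purified firefly luciferase at 100 ng per well in PBS; test concentration not given here.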 Particulars: purified firefly luciferase, SteadyGlo luminescence, 30 min; higher = more signal, called active from +8 up or from −8 down.
Chain of Luciferin 4-monooxygenase (Photinus pyralis) (P08659 whole entry, looked up): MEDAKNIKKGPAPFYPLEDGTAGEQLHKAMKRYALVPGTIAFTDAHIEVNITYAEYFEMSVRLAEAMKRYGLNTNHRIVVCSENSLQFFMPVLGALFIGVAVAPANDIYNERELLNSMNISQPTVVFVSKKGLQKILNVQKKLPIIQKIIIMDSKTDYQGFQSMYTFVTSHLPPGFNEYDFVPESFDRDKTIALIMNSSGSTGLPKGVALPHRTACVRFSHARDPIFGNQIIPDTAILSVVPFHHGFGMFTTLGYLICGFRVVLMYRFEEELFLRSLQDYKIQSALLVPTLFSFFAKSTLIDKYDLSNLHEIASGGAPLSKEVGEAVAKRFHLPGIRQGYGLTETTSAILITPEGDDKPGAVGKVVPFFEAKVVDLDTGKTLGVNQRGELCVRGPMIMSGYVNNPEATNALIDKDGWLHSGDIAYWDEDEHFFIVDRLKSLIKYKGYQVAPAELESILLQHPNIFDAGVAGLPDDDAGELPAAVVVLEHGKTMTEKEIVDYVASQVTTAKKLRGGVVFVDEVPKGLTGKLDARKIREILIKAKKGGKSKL
Experiment [11] has as its system Wnt5a (protein binding on small-molecule microarray). Kind of experiment: small molecules binding Wnt5a protein – biophysical, small-molecule microarray, 635/667 nm fluorescence, primary screen (AID 1142).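 Note: fluorescence read at 667 nm with signal to noise per printed feature.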 The settings on record: 635 nm fluorescence, higher = more signal.
Experiment [12] is described as follows: ATP-based viability of Huh7 replicon cells – cell-based, CellTiter-Glo luminescence, basal, 48 h, cytotoxicity control for HCV replication inhibitor project, primary screen (AID 1143).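 Note: Huh7 hepatoma cells carrying a hepatitis C replication reporter with no stimulus; test concentration not given here.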 The settings on record: higher = more signal, called active from +8 up or from −8 down.
The nature of experiment [13]: Pseudomonas biofilm growth suppression – PAO1 strain, BacTiter-Glo luminescence, LB-PBS, primary screen (AID 1144). The settings on record: P. aeruginosa PAO1 biofilm, 12 h, higher = more signal.
Experiment [14] is described as follows: basal CRE-LacZ reporter activity in PC12 – cell-based, unstimulated, primary screen (AID 1145). Particulars: no forskolin, luminescence, 4.5 h, higher = more signal, called active from +8 up or from −8 down.
The nature of experiment [15]: forskolin-driven CRE-LacZ activity in PC12 – cell-based, CRE-LacZ reporter, forskolin-stimulated, primary screen (AID 1146).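 Note: PC12 cells with 6xCRE LacZ reporter stimulated by forskolin 10 µM; beta-galactosidase reporter signal reflecting CREB driven transcription.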 The settings on record: luminescence, 4.5 h, higher = more signal, called active from +8 up or from −8 down.
Experiment [16] addresses Streptavidin (Streptomyces avidinii) (UniProt P22629). Kind of experiment: compounds binding control protein streptavidin – biophysical, small-molecule microarray, 635/667 nm fluorescence, artefact control for SMM compound annotation, primary screen (AID 1147).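 Note: signal reflects streptavidin binding to arrayed compounds as a control protein.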 The settings on record: higher = more signal.
Experiment [17] can be described thus: probe aInhba binding on compound microarray – biochemical, small-molecule microarray, 635/667 nm fluorescence, primary screen (AID 1148).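 Note: score merges 667nm spot fluorescence with signal-to-noise for antibody binding to printed compounds.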 The settings on record: higher = more signal.
For experiment [18], the target named is Torsin-1A (Homo sapiens) (UniProt O14656). Kind of experiment: TOR1A wild-type binding on microarray – cell lysate, small-molecule microarray, lysate, 635/667 nm, primary screen (AID 1149). The settings on record: COS7 hTOR1A-WT lysate, 635 nm fluorescence, higher = more signal.
Chain of Torsin-1A (Homo sapiens) (O14656 whole entry, looked up): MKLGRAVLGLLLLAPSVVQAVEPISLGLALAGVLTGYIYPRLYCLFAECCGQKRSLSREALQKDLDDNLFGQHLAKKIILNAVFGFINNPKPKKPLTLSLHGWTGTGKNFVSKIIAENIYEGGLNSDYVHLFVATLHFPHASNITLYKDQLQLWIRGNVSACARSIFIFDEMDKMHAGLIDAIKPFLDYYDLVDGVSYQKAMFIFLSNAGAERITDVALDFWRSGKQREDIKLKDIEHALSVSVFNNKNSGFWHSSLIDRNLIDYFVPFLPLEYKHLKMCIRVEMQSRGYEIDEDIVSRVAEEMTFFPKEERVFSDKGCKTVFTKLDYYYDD
Experiment [19] has the same target. Kind of experiment: torsin A mutant lysate binding on microarrays – cell lysate, small-molecule microarray, COS7 lysate, 635/667 nm fluorescence, primary screen (AID 1150).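 Note: score pools 667 nm emission and signal to noise measuring lysate protein binding.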 The settings on record: COS7 hTOR1A mutant lysate, 635 nm fluorescence, higher = more signal.
Experiment [20] deals with Sonic hedgehog protein (Shh). Kind of experiment: Sonic hedgehog microarray binding compounds – biochemical, small-molecule microarray, 635/667 nm fluorescence, primary screen (AID 1151).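 Note: Shh protein binding to compounds spotted on small-molecule microarray slides; score combines spot fluorescence intensity with signal-to-noise across triplicate slides.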 Particulars: 635 nm fluorescence, higher = more signal.

Chain of Streptavidin (Streptomyces avidinii) (P22629 whole entry, looked up): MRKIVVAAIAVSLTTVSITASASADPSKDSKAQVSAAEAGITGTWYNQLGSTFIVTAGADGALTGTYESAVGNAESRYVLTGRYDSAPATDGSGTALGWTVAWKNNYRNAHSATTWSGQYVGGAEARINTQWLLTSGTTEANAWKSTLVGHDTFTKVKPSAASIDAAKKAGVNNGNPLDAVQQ

In the case of `O=C1NC(=O)C2C1C=CC(C(O)C(c1ccccc1)c1ccccc1)N2Nc1ccc(Cl)cc1Cl` (stereo not given), the composite z-score is -0.138 in [1]; 1.15 in [2]; 0.682 in [3]; 0.852 in experiment [4]; 0.896 in experiment [5]; -0.301 in experiment [6]. Also, the composite z-score in [8] was -0.0329; in experiment [9], 0.587; in experiment [11], 0.223; in [16], 1.23; in [17], 0.102; in experiment [18] it was -0.614. Besides, the values for the composite z-score in experiment [19] and in experiment [20] were -0.0412 and -0.566, respectively. Besides, the z-score in experiment [7] was -0.815; in experiment [10], 0.231 (inactive); in experiment [12] it was -1.78 (inactive); in [13] it was -0.548 (inactive); in experiment [14] it was -0.14 (inactive); in [15], 0.253 (inactive).

Consider `CO[C@H]1O[C@H](CO)[C@@H](OC(=O)Nc2ccc(Br)cc2)[C@H](OC(=O)c2cc3ccccc3[nH]2)[C@H]1OC(=O)c1cc2ccccc2[nH]1`, for which the composite z-score worked out at 1.69 in [1]; 1.14 in experiment [2]; 0.468 in experiment [3]; 0.967 in experiment [4]; 0.729 in experiment [5]; 0.355 in experiment [6]. For the same compound, the composite z-score came to 0.311 in experiment [8]; 0.723 in [9]; 0.363 in [11]; 1.22 in [16]; 0.0342 in [17]; 0.154 in [18]. In addition, the composite z-score worked out at 0.46 in experiment [19] and 0.819 in experiment [20]. For the same compound, the z-score was -1.07 in [7]; -1.75 (inactive) in [10]; -6.05 (inactive) in experiment [12]; -2.24 (inactive) in [13]; 2.38 (inactive) in [14]; -1.15 (inactive) in experiment [15].

In the case of `O=C1C2C=CC(C(O)c3c(F)cccc3Cl)N(Nc3ccccc3)C2C(=O)N1c1ccccc1` (stereo not given), the composite z-score is 0.397 in [1]; 1.26 in [2]; 0.471 in experiment [3]; 1.03 in [4]; 1.24 in experiment [5]; -0.0407 in experiment [6]. The composite z-score was determined as 0.464 in experiment [8]; 0.816 in experiment [9]; 0.422 in [11]; 1.1 in [16]; 0.153 in experiment [17]; 0.463 in experiment [18]. Moreover, the composite z-score is 0.836 in experiment [19] and -0.104 in experiment [20]. Also, the z-score in [7] was 0.555; in experiment [10] it was 0.429 (inactive); in experiment [12], -0.165 (inactive); in experiment [13], -0.48 (inactive); in [14] it was 0.0535 (inactive); in experiment [15], -0.0349 (inactive).

For `O=C1c2ccccc2[C@@]2(Cc3ccccc3N(CCN3CCOCC3)C2=O)[C@H](c2ccc(CO)cc2)N1Cc1ccccc1`, the composite z-score in [1] was -0.784; in experiment [2], -0.689; in experiment [3] it was 0.352; in experiment [4], -0.523; in [5] it was 0.0312; in [6], -0.253. Besides, the composite z-score in experiment [8] was -0.0729; in experiment [9], -0.304; in [11], -0.465; in [16] it was -0.383; in [17], -0.231; in experiment [18], 0.437. The composite z-score in [19] was 0.456; in [20], -0.613. Besides, the z-score was 0.202 in experiment [7]; 1.01 (inactive) in [10]; -1.24 (inactive) in experiment [12]; -1.33 (inactive) in experiment [13]; 0.208 (inactive) in [14]; -0.297 (inactive) in experiment [15].

In the case of `O=C1C2C=CC(C(O)c3ccc(F)cc3)N(Nc3ccccc3F)C2C(=O)N1c1ccccc1` (stereo not given), the composite z-score in experiment [1] is 1.55; in experiment [2] it was 1.13; in [3] it was 0.198; in [4], 0.958; in experiment [5] it was 1; in experiment [6], -0.514. In addition, the composite z-score is -0.497 in experiment [8]; 1.17 in experiment [9]; -0.0864 in [11]; 0.59 in experiment [16]; 0.254 in experiment [17]; 0.0654 in experiment [18]. Moreover, the composite z-score in experiment [19] is 0.845; in experiment [20] it was -0.166. For the same compound, the z-score in experiment [7] is -0.227; in [10], 1.28 (inactive); in [12], 0.486 (inactive); in [13], -0.746 (inactive); in experiment [14] it was 0.433 (inactive); in [15], 1.53 (inactive).
